Screens: PubChem, Broad Institute
MITF act = activators of MITF-driven TRPM1 promoter activity in SK-MEL-5 cells; SK-MEL-5 TRPM1-promoter luciferase, 24 h; % of positive control, neutral wells = 0; activation, % at 12.5 µM; 0.75% of 300,000 active; AID 588334;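 active means mean activation of at least 80% with every replicate also reaching 80%; inconclusive means mean reaches 80% but some replicate falls short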
esBAF inh = blocks esBAF chromatin remodeling in mouse ES cells | Bmi1-luciferase knock-in reporter, 24 h; 100% = twice the neutral-well signal | reporter increase, % at 12.5 µM | 2% of 350,000 active; in the data active means activation above about 40%; inconclusive means no clear call, values can overlap the other calls;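 further: a rise in the Bmi1 reporter signal indicates esBAF inhibition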
HSF1 activator = increases HSF-1 driven luciferase reporter signal. NIH3T3-HGL HSF-1 luciferase reporter, MG132, 8 h; 100% = twice DMSO control signal. activation, % at 9 µM. 1.7% of 300,000 active;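 active means mean replicate activation of at least 50% with a set share of replicates each reaching 50%; inconclusive means only one of those two conditions met; inactive means mean below 50% and too few replicates reaching it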
HSF1 inh = HSF1 inhibition; activity change, negative = inhibition, % at 7.5 µM (by protocol); NIH3T3-HGL HSE-luciferase, MG132-induced, luminescence 8 h; active compounds read low; 0.77% of 300,000 active; AID 2098;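 active means more than half of replicate wells show activity change below -50%, luminescence cut by over half; inconclusive means some wells, but at most half, below -50%; inactive means no replicate well below -50%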;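 further: luciferase reports HSF-1 transcriptional activity via heat shock element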
Wnt act = activators of Wnt/beta-catenin signaling; Wnt/beta-catenin reporter cell assay, activator, plate reader; activation, % at 9.35 µM; 1.2% of 300,000 active; in the data active means activation above about 30%, passing the limit was not always enough; inconclusive means no clear call, values can overlap the other calls
Numbers stand for hits. This is a sample that favours compounds with a hit; in the whole collection about 3.8% have one here.

For CC(C)(C)c1nnc(NC(=S)Nc2ccccc2)s1 the results were MITF act inactive, esBAF inh 75.5, HSF1 activator inactive, HSF1 inh inactive and Wnt act inactive.
`Cc1ccc(NC(=O)c2cc(NC(=O)c3ccccc3C(=O)O)ccc2N2CCCCC2)cc1` gave MITF act inactive, HSF1 activator 60, HSF1 inh inactive and Wnt act inactive.
`N/C(=N\OC(=O)c1ccc2c(c1)OCO2)c1cccnc1` gave MITF act inactive, HSF1 activator inactive, HSF1 inh inactive and Wnt act 62.
Screening Oc1[nH]c2ccccc2c1N=NC(=S)N1CCOCC1 returned MITF act inactive, esBAF inh inactive, HSF1 activator 87 and HSF1 inh inactive.
Screening Cc1cc(C(=O)Nc2ccc3c(c2)CCC3)ccc1[N+](=O)[O-] returned HSF1 activator 55, HSF1 inh inactive and Wnt act 51.
For CN1C(=O)c2cc(NC(=O)NCc3ccccc3)ccc2OC[C@@H]2O[C@@H](CC(=O)O)CC[C@@H]21 the results were esBAF inh inactive.
`CCCCn1nc2cc(C(=O)NCCc3cccs3)ccc2c1OCC` gave MITF act inactive, esBAF inh 41, HSF1 activator inactive, HSF1 inh inactive and Wnt act inactive.
For C[C@@H]1CN([C@@H](C)CO)C(=O)c2cc(C3=CCCC3)cnc2O[C@H]1CN(C)Cc1ccccc1 the results were esBAF inh inactive.
`COc1ccc(S(=O)(=O)N(C)C[C@@H]2Oc3c(NS(=O)(=O)c4ccc(Cl)cc4)cccc3C(=O)N([C@@H](C)CO)C[C@@H]2C)cc1` gave esBAF inh inactive.
For COC(=O)c1ccc(NC(=O)C2C3C=CC(C3)C2C(=O)O)cc1 (stereo unspecified) the results were MITF act inactive, esBAF inh inactive, HSF1 activator inactive, HSF1 inh -51.8 and Wnt act inactive.
`COc1cc(NC(=O)c2ccc3snnc3c2)cc(OC)c1` gave MITF act inactive, esBAF inh 46.9, HSF1 activator inactive, HSF1 inh inactive and Wnt act inactive.
For O=C(NCCc1ccccc1)Nc1ccc2c(c1)OCO2 the results were MITF act inactive, HSF1 activator 62, HSF1 inh inactive and Wnt act inactive.
COc1ccc(S(=O)(=O)N(C)C[C@@H]2OCCCC[C@H](C)Oc3ccc(NS(=O)(=O)c4ccc(C)cc4)cc3C(=O)N([C@H](C)CO)C[C@@H]2C)cc1 was read as esBAF inh inactive.
`COc1ccccc1-c1cn(CC[C@@H]2CC[C@H](NC(=O)CCN3CCCCC3)[C@H](CO)O2)nn1` gave esBAF inh inactive.
O=c1[nH]c(-c2ccco2)nc2sc3c(c12)CCCC3 was read as MITF act inactive, HSF1 activator inactive, HSF1 inh inactive and Wnt act 39.2.
Screening CCOC(=O)COn1c(=O)c(-c2cc3ccccc3o2)[n+]([O-])c2ccccc21 returned esBAF inh 52, HSF1 activator inactive, HSF1 inh inactive and Wnt act inactive.
O=C(Nc1ccc(SC(F)F)cc1)c1ccc(F)cc1 was read as MITF act 87, HSF1 activator inconclusive, HSF1 inh inactive and Wnt act inactive.
`Cc1cc(C)cc(NC(=O)Nc2ccc(N3CCCCC3)cc2)c1` gave HSF1 activator inactive, HSF1 inh inactive and Wnt act 39.
For CCOC(=O)N1CCN(Cc2c(NC(=O)c3ccco3)sc(C)c2C)CC1 the results were MITF act inactive, esBAF inh inactive, HSF1 activator 99, HSF1 inh inactive and Wnt act inactive.
Screening COc1ccc(Nc2ncnc3c2cnn3-c2cccc(C)c2)cc1OC returned esBAF inh inactive, HSF1 activator inactive, HSF1 inh inactive and Wnt act inactive.
Screening Cc1onc(-c2ccccc2)c1C(=O)Nc1sc2c(c1C(N)=O)CCC2 returned HSF1 activator inactive, HSF1 inh -59.3 and Wnt act inactive.
`CO[C@H](CN(C)C(=O)C1CCOCC1)[C@@H](C)CN(C(=O)Nc1ccc(C(F)(F)F)cc1)[C@@H](C)CO` gave esBAF inh inactive.
For Nc1ccccc1Nc1cc(-c2ccccc2)nn1-c1cccc(Cl)c1 the results were MITF act inactive, HSF1 activator inactive, HSF1 inh inactive and Wnt act inactive.
